An excerpt weighted towards active compounds, which were near 1.8% of everything screened.
RGS4 inh: blocks human RGS4-accelerated GTP hydrolysis; Potency, µM (doses to about 114 µM), for inactives: at the highest dose activity change, negative = inhibition, usual class: inhibitors; P49798; AID 504845; Transcreener GDP fluorescence polarization, RGS4-accelerated GTP hydrolysis; actives 0.039% (n = 390,000); further: on the % scale 0 is the no-effect control and ±100 the full control effect; nearly all actives have a fitted effect of over 75% in size
Target sequence (P49798 whole entry, looked up): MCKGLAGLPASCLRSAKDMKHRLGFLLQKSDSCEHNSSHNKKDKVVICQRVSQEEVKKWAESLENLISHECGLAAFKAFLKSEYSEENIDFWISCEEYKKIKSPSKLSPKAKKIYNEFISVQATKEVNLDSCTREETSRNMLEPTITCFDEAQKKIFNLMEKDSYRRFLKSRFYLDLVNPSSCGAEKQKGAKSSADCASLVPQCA
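MLSMR compounds (23 nl, pin-transferred) preincubated 10 min at room temperature with a 500nM (2x) first reagent, then RGS4 at 900nM (2x) plus Transcreener GDP mix added; fluorescence polarization (620/688 nm) read before and after 90 min at 30 °C.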
GLP-1R agonist: GLP-1 receptor (human) agonism. P43220. HEK293 GLP-1R CRE-luciferase, luminescence, 4-6 h; cells express a hypersensitive GLP-1R form. Potency, µM (titrated, usually from 45.6 µM), inactives show top-dose activation, most hits filed as activators. actives 0.007% (n = 380,000). AID 624172; further: % of control where 0% means no effect
Target sequence (P43220 whole entry, looked up): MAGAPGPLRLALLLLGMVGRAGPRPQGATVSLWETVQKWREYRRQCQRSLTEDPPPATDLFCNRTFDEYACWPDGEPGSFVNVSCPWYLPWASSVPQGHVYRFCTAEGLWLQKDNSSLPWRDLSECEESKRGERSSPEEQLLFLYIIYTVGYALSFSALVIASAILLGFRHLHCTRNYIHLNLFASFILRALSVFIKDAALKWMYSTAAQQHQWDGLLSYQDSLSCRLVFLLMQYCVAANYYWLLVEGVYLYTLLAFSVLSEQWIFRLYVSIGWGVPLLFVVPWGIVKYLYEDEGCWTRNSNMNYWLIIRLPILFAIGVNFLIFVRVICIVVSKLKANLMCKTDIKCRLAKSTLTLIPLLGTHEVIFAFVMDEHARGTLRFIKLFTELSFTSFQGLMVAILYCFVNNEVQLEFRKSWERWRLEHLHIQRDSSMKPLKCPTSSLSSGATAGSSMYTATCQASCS
PTHR1 ag: PTHR1 (human) receptor agonism; Potency, µM (highest dose often 115 µM), for the others: top-dose activation, usual class: activators; HEK293 GP2 PTHR1 cells, GloSensor cAMP luminescence, 1 h; Q03431; actives 0.075% (n = 410,000); further: nearly all actives have a fitted effect of over 55% in size
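HEK-293-derived GP2 cells expressing PTHR1 and a GloSensor cAMP reporter, 3,000/well, plated overnight, given luciferin plus IBMX (each 0.5 mM as added) for 1 h at 37 °C, then compound for 1 h at 37 °C. Luminescence was read after 15 min at room temperature.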
KAT2A inh: GCN5L2 (KAT2A) acetyltransferase inhibition. Q92830. GCN5L2 HAT assay, ThioGlo1 CoA-SH fluorescence. Potency, µM (doses to about 58.9 µM), without a hit: top-dose activity change, negative = inhibition, actives largely listed as inhibitors. actives 0.21% (n = 390,000); further: on the % scale 0 is the no-effect control and ±100 the full control effect
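GCN5L2 (20 nM) in 50mM HEPES pH 7.5, 0.1mM EDTA, 0.01% Tween-20 preincubated 15 min with compounds at room temperature. Reaction started with H3(1-25) 75uM, acetyl-CoA 70uM, ThioGlo1 50uM; CoA-thiol fluorescence (Ex340/Em540) read at 0 and 20 min.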
GLP1R cytotox: cytotoxic in the GLP-1 receptor inverse agonist counter-screen. HEK293 cAMP-luciferase reporter cells, luminescence, 24 h. Potency, µM (titrated, usually from 38.3 µM), inactives show top-dose activity change, negative = inhibition, actives largely listed as inhibitors. actives 0.13% (n = 410,000);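 further: loss of luciferase light is scored as toxicity; on the % scale 0 is the no-effect control and ±100 the full control effect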
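1536-well qHTS counterscreen of the MLSMR; 200 cells/uL, 12 h pre-incubation, 23 nL cpd, 24 h at 37 deg C 5% CO2, luciferase detection reagent, 12 min RT, luminescence. Inhibition = undesired.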
GLP1R inv ag: GLP-1 receptor (human) inverse agonism; actives 1.6% (n = 410,000); HEK293 GLP-1R CRE-luciferase, luminescence, 24 h; GLP-1R form is constitutively active; Potency, µM (series often up to 38.3 µM), for inactives: top-dose activity change, negative = inhibition, hits mostly inhibitors; P43220; further: on the % scale 0 is the no-effect control and ±100 the full control effect; nearly all actives have a fitted effect of over 55% in size
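HEK293 cells stably co-expressing constitutively active GLP-1R and a cAMP-responsive luciferase reporter were seeded in DMEM with 10% Nu serum, given compounds after 12 h, and incubated 24 h at 37 deg C. Luminescence was then read.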
Active calls of the source: *; [ ] = dose if it differs, or a comment. The call rests on the fitted dose curve; in most records, active means well fitted curve in the direction sought with a large enough effect; inconclusive means small, poorly fitted or top-dose-only effect, or another doubt; inactive means no such curve, though single readings can be large; an effect the other way counts as inactive or inconclusive. Potency means the concentration at half of the fitted maximal effect.

For COc1ccc(/C=C/C(O)=C2/C(=O)N(C)C3(C)CC2c2ccccc2O3)cc1 (stereo not given) the results were RGS4 inh -15.6%, GLP-1R agonist -10.3%, PTHR1 ag -9.8%[57.5 µM], KAT2A inh -29.5%, GLP1R cytotox -6.9% and GLP1R inv ag inconclusive.
`O=C(Nc1ccccc1N1CCOCC1)c1cc(Br)c(Br)s1` gave RGS4 inh 0.6%, GLP-1R agonist -1.8%, PTHR1 ag inactive, KAT2A inh -17.4%, GLP1R cytotox -4.7%[0.307 µM] and GLP1R inv ag -6.7%[0.307 µM].
C[C@H]1CN([C@@H](C)CO)C(=O)Cc2cc(NC(=O)CCC(F)(F)F)ccc2O[C@H]1CN(C)S(C)(=O)=O was read as RGS4 inh -19.9%, GLP-1R agonist -1.9%, PTHR1 ag -21.1%, KAT2A inh -3.9%, GLP1R cytotox 0.1% and GLP1R inv ag 21.7%.
Screening O=C(Nc1cnns1)Oc1ccccc1 returned GLP-1R agonist 2.6%, PTHR1 ag -9.7%, GLP1R cytotox -3.7% and GLP1R inv ag 10.7%.
Screening Cc1ccc(C(c2sc3nc(C)nn3c2O)N2CCN(c3ccccc3F)CC2)cc1 (stereo not given) returned RGS4 inh inconclusive, GLP-1R agonist -7.2%, PTHR1 ag 2.7%[57.5 µM], KAT2A inh -5.4%, GLP1R cytotox -16.3% and GLP1R inv ag 8.91µM*.
`Cc1cccc(NC(=O)N2C3CCCC2CC(NC(=O)C2CC2)C3)c1` (stereo not given) gave RGS4 inh 21.7%, GLP-1R agonist 0.2%, PTHR1 ag 12.4%, KAT2A inh -6.7%, GLP1R cytotox 9.8% and GLP1R inv ag 2.0%.
For COc1ccc(N2C[C@H](CSC)[C@@H](CC(=O)Nc3ccc(Br)cc3)C2=O)cc1 the results were GLP-1R agonist 3.7%, PTHR1 ag -68.9%, GLP1R cytotox -11.4% and GLP1R inv ag inconclusive.
Cc1[nH]c2ccccc2c1C(=O)CSc1ccc(Cl)cc1 was read as RGS4 inh inconclusive, GLP-1R agonist 0.9%, PTHR1 ag -13.2%, KAT2A inh -4.1%, GLP1R cytotox 6.4% and GLP1R inv ag 15.9%.
For CCCCn1c(SCc2ccccc2C#N)nc2c(sc3ccccc32)c1=O the results were RGS4 inh 0.6%, PTHR1 ag -19.6%, KAT2A inh -5.3%, GLP1R cytotox 10.6% and GLP1R inv ag 0.8%.
`CCCCCCC(=O)NC(Nc1ccc(S(N)(=O)=O)cc1)C(Cl)(Cl)Cl` (stereo not given) gave RGS4 inh -30.9%, GLP-1R agonist -11.2%, PTHR1 ag inactive, KAT2A inh -1.8%, GLP1R cytotox -13.9% and GLP1R inv ag 8.91µM*.
Screening C=C(C)CNC(=S)N1CCN(C(c2ccccc2)c2ccccc2)CC1 returned RGS4 inh -14.1%, GLP-1R agonist 10.5%, PTHR1 ag -10.2%, KAT2A inh -7.0%, GLP1R cytotox 2.7% and GLP1R inv ag inconclusive.
For CN1CCN(C(=O)c2ccc(CSc3ccc(Cl)cc3)cc2)CC1 the results were RGS4 inh 1.9%, GLP-1R agonist -2.4%, PTHR1 ag -32.8%, KAT2A inh 1.6%, GLP1R cytotox 20.3% and GLP1R inv ag 5.62µM*.
Screening Cc1ccc(CN2CCN(CCCn3cnc4c(OCc5ccccc5)ncnc43)CC2)cc1 returned RGS4 inh -11.6%, GLP-1R agonist -2.9%, PTHR1 ag -43.0%, GLP1R cytotox -19.3% and GLP1R inv ag 8.91µM*.
For Cc1ccc(C)c(OCCC(=O)Nc2cc(S(=O)(=O)N3CCCCC3)ccc2C)c1 the results were RGS4 inh -1.5%, GLP-1R agonist 14.1%, PTHR1 ag -14.6%, KAT2A inh -5.3%, GLP1R cytotox 2.9% and GLP1R inv ag 11.2µM*.
`CCN(CC)S(=O)(=O)c1ccc(NC(=O)NCc2noc3ccc(C)cc23)cc1` gave RGS4 inh -26.2%, PTHR1 ag -91.9%, KAT2A inh -22.6%, GLP1R cytotox -30.5% and GLP1R inv ag 10µM*.
For O=c1c(O)cc(C2Oc3cc(O)cc(O)c3CC2O)cc2c(C3Oc4cc(O)cc(O)c4CC3O)cc(O)c(O)c12 (stereo not given) the results were KAT2A inh 12.6µM*.
`COc1cccc(NC(=O)CN(C)C(=O)C(Sc2ccccc2)c2ccccc2)c1` (stereo not given) gave RGS4 inh -2.2%, GLP-1R agonist 4.9%, PTHR1 ag -19.2%, KAT2A inh -7.4%, GLP1R cytotox -10.1% and GLP1R inv ag 11.2µM*.
Screening COc1ccc(CCn2c(N)cc(=O)[nH]c2=S)cc1OC returned RGS4 inh -15.9%, GLP-1R agonist 10µM*, PTHR1 ag inactive, KAT2A inh -7.4%, GLP1R cytotox -2.5% and GLP1R inv ag 203.8%.
CCCCNC(=O)C1(C)CCCCN1C(=O)c1ccc(OC)c(C(F)(F)F)c1 (stereo not given) was read as GLP-1R agonist 8.7%, PTHR1 ag -23.1%, GLP1R cytotox -4.2% and GLP1R inv ag 26.5%.
`CC(C)c1ccc(CNCCCSc2ncccn2)cc1` gave RGS4 inh -33.3%, GLP-1R agonist -6.6%, PTHR1 ag -15.5%, KAT2A inh inconclusive, GLP1R cytotox 4.2% and GLP1R inv ag 36.7%.
`CCN(CC)CCN(C(=O)c1ccc2c(c1)OCCO2)c1nc2c(Cl)cccc2s1` gave RGS4 inh 3.5%, GLP-1R agonist -28.0%, PTHR1 ag -53.4%, KAT2A inh -2.3%, GLP1R cytotox inconclusive and GLP1R inv ag inconclusive.
Screening CC1(C(=O)NS(=O)(=O)c2ccccc2)CCN1C(=O)CC1CCCCC1 (stereo not given) returned GLP-1R agonist -5.6%, PTHR1 ag -0.6%, GLP1R cytotox 0.2% and GLP1R inv ag inconclusive.
For Cc1onc(-c2ccc(Cl)cc2Cl)c1-c1csc(COc2ccccc2)n1 the results were RGS4 inh 16.8%, GLP-1R agonist 4.9%, PTHR1 ag inactive, KAT2A inh inconclusive, GLP1R cytotox 13.0% and GLP1R inv ag 2.82µM*.

Bioassay records (PubChem BioAssay)
